An excerpt weighted towards active compounds, which were near 4.7% of everything screened.
TRHR agonist – qHTS for Small Molecule Agonists and Allosteric Enhancers of Human TRH Receptor: Primary Screen for Agonists | 360,000 tested, 0.18% active | activation, % at 2 µM | TRHR cells, calcium flux fluo-8, FDSS agonist mode | Thyrotropin-releasing hormone receptor (Homo sapiens), P34981; further: 0% is about no effect
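In this calcium-flux screen, cells bearing human TRHR are dye-loaded with fluo-8, baselined for 10 cycles, then exposed to library compounds; positive kinetic calcium responses during the agonist phase mark hits, with TRH as control.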
D1 potentiator – Potentiators of Human D1 Dopamine Receptor: qHTS. D(1A) dopamine receptor (Homo sapiens), P21728. HEK293 TREx D1 cells, calcium flux, dopamine EC20 potentiation. potentiation, % at 10 µM. 360,000 tested, 0.036% active. AID 504651, 2011; in the data active means potentiation above about 30%; further: 0% is about no effect
Target sequence (P21728 whole entry, looked up): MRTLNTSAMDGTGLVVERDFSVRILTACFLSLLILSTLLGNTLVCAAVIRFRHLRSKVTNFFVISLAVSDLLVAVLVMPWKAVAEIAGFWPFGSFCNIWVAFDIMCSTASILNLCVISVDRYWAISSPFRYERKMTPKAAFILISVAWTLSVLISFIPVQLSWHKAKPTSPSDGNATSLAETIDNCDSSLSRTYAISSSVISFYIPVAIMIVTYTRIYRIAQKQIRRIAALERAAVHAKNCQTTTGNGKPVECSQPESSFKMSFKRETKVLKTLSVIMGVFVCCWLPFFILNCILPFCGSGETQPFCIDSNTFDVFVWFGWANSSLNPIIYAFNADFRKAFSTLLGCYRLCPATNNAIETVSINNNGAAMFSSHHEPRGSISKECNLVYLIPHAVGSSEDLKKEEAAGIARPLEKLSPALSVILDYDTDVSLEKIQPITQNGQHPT
TRHR enhancer – qHTS for Small Molecule Agonists and Allosteric Enhancers of Human TRH Receptor: Primary Screen for Enhancers | enhancement, % at 2 µM | TRHR cells, fluo-8 calcium fluorescence, EC20 TRH enhancement | AID 493056, 2011 | Thyrotropin-releasing hormone receptor (Homo sapiens), P34981 | 360,000 tested, 0.66% active; in the data active means enhancement above about 30%; further: 0% is about no effect
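Enhancer read-out: after compound pinning and an initial kinetic agonist-mode read, an EC20 of TRH (10 nM final) was injected and fluo-8 calcium signal (Ex 480/Em 530) followed at 1 s/cycle for 100 cycles in TRHR-expressing cells.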
D1 agonist – Allosteric Agonists of the Human D1 Dopamine Receptor: qHTS. 360,000 tested, 1% active. activation, % at 2 µM. D(1A) dopamine receptor (Homo sapiens), P21728. HEK293 T-REx D1 cells, calcium flux, agonist mode. AID 504660, 2011; further: 0% is about no effect
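Agonism was scored from calcium flux recorded over 180 s (1 read/s) after pintool compound addition, following a 10-cycle baseline. Cells were inducible force-coupled HEK293 TREx D1, plated overnight at 30 C and loaded with no-wash calcium dye.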
D1 antagonist – Antagonist of Human D 1 Dopamine Receptor: qHTS. D(1A) dopamine receptor (Homo sapiens), P21728. HEK293 TREx D1 cells, calcium flux, dopamine EC80; active compounds read low. activity change, negative = inhibition, % at 10 µM. 360,000 tested, 3.2% active. AID 504652, 2011; in the data active means activity change below about -30%; further: on the % scale 0 is the no-effect control and ±100 the full control effect
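Tetracycline-induced HEK293 T-REx cells with force-coupled D1 receptor were loaded with a no-wash calcium dye. Compound was added after a 10 s baseline and read kinetically for 180 s; EC80 dopamine was then added and calcium flux followed another 180 s.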
* marks the source's active call; other numbers are inactive results; / = no result given. Unless noted, no stated cut-off is given here; in the data, active means activation above about 30%; inactive means the rest.

SMILES | TRHR agonist | D1 potentiator | TRHR enhancer | D1 agonist | D1 antagonist
CC(C)Cn1c(Cc2ccccc2)n[nH]c1=S | -0.1 | -2.2 | -5.1 | 32.7* | -35.2*
COc1cccc(NC(=O)Cn2nc(-c3ccncc3)ccc2=O)c1 | 0.2 | -4.5 | -5.7 | 0.2 | -43.8*
COc1ccc(CCNC(=O)c2ccc3c(c2)CCN3S(=O)(=O)c2ccc(C)cc2)cc1 | 0.5 | -2.6 | 2.0 | 3.3 | -15.3
COc1ccc(S(=O)(=O)N2CCCN(CC(=O)Nc3ccc(OC)cc3OC)CC2)cc1 | -2.1 | -4.0 | -2.5 | 0.4 | -9.1
CCn1cc(CNC(=O)c2ccc(OC3CCN(Cc4ccccn4)CC3)cc2)cn1 | -0.1 | -5.1 | -1.0 | 1.7 | 0.5
Cc1ccc([N+](=O)[O-])cc1NC(=O)Nc1cccc(F)c1 | 3.3 | -6.0 | -10.0 | 25.3 | -51.1*
CCOc1ccc(NC(=O)CSc2nnc(Cn3cnc([N+](=O)[O-])n3)n2C)cc1 | -0.3 | 0.7 | 1.2 | 1.5 | 5.2
O=C(Cc1ccc(F)cc1)Nc1nc(-c2ccc(F)cc2)cs1 | 0.7 | -5.8 | -12.8 | 4.3 | 1.6
CN(Cc1ccccc1)C(=S)NC(=O)c1ccc(-c2ccccc2)cc1 | -0.8 | -7.8 | 3.9 | 4.3 | -1.1
O=P(c1ccccc1)(c1ccccc1)c1nc(-c2ccccc2)oc1N1CCOCC1 | 0.1 | -11.3 | 2.3 | 0.5 | 10.5
CCc1cccc(N2C(=O)N(CC(=O)NCc3cccc(OC)c3OC)c3ccccc3S2(=O)=O)c1 | -0.1 | -2.8 | -2.0 | 6.6 | -18.8
O=C(CNC(=O)c1ccc([N+](=O)[O-])cc1)OC(C(=O)Nc1cc(C(F)(F)F)ccc1Cl)c1ccccc1 (stereo unspecified) | 1.7 | -1.4 | -5.1 | 5.1 | 33.6
CN1CCc2cccc3c2[C@@H]1Cc1ccc(O)c(O)c1-3 | 0.5 | -6.8 | 0.4 | 16.9 | -58.4*
CCN1/C(=C/c2ccc3cc(C)cc(C)c3[n+]2CC)Sc2cc(C)ccc21 | 20.7 | -0.2 | 35.1* | 10.9 | -16.9
CCc1ccccc1NC(=O)CN1C(=O)c2cccnc2Sc2ccccc21 | -0.5 | -0.1 | 1.9 | 4.9 | 3.2
CCc1cccc(C)c1NC(=O)c1cc(S(=O)(=O)N(Cc2ccc(C(=O)OC)cc2)Cc2ccc(OC)c(OC)c2)ccc1F | 0.4 | 1.7 | -8.8 | 5.2 | -37.9*
Cc1ccc(NC(=O)C2C3CCC(O3)C2C(=O)O)c(Br)c1 (stereo unspecified) | -0.2 | 0.2 | 4.9 | 2.1 | 9.4
C=C(C)C1CC=C(C)/C(=N/NC(=O)c2ccccc2[N+](=O)[O-])C1 (stereo unspecified) | 0.6 | -0.5 | 36.3* | 10.6 | 8.7
O=C(OC1CCOC1=O)c1cccc(S(=O)(=O)Nc2cccc(Cl)c2)c1 (stereo unspecified) | -0.2 | -4.5 | -0.2 | 10.7 | -32.1*
N/C(=N\OC(=O)c1cc(Cl)ccc1Cl)c1cccnc1 | -0.4 | -12.7 | 3.1 | 0.9 | -57.3*
CC(C)[C@H](NC(=O)c1ccc(Cl)c([N+](=O)[O-])c1)C(=O)NCc1ccc(F)cc1 | -1.0 | -10.0 | -4.7 | 4.3 | -16.9
CCOc1ccccc1NC(=O)c1cccc2ccccc12 | -0.1 | -1.6 | -12.0 | 4.2 | -5.1
Cc1ccccc1C(=O)NNC(=O)/C=C\C(=O)O | -0.5 | -0.8 | -9.7 | 2.4 | -1.7
CCCCC(CC)C(=O)Nc1cc(C(=O)NCCC)ccc1N1CCC2(CC1)CC(c1ccccc1)=NO2 (stereo unspecified) | 0.2 | 3.8 | 37.6* | 2.7 | -16.0
CCOC(=O)c1ccc(NC(=O)CCn2c(=O)c3cccn3c3cccnc32)cc1 | -0.3 | -3.5 | 5.2 | 2.2 | -13.1
SMILES | TRHR agonist | D1 potentiator | TRHR enhancer | D1 agonist | D1 antagonist
CCN(CC)CCNS(=O)(=O)c1ccc(C(=O)NN)cc1 | -1.7 | -5.5 | -7.5 | 2.9 | -34.9*
O=C(O)c1cc(-c2ccc(/C=c3\sc4nc5ccc(Br)cc5n4c3=O)o2)ccc1Cl | 7.6 | 0.9 | 7.9 | 36.4* | 7.4
Cc1ccc(NC(=O)C2CCN(S(=O)(=O)c3ccc4c(c3)CCCN4C(=O)C3CCC3)CC2)cc1 | -0.6 | -7.0 | -4.4 | 0.7 | -48.4*
O=C(c1ccc(NS(=O)(=O)c2ccccc2)cc1)N1CCN(Cc2ccc3c(c2)OCO3)CC1 | -0.3 | -9.3 | -0.8 | 3.4 | -18.7
C/C(=N\NC(=O)c1cc(C)oc1C)c1ccc2ccccc2c1 | -0.1 | -0.9 | 2.5 | 4.4 | -42.3*
O=C(Cn1ncn2cccc2c1=O)NCc1cccc(Br)c1 | -0.3 | -0.2 | 1.3 | 1.3 | 2.2
COc1ccc(C(=O)O)cc1NC(=S)NC(=O)/C=C/c1ccc(C(C)C)cc1 | -0.7 | -7.3 | 32.2* | 0.2 | 6.6
COc1c(C)cc(Br)cc1C(=O)Nc1ccc(S(N)(=O)=O)cc1 | -1.4 | -5.5 | -2.5 | 1.4 | -60.7*
CN1CCN(S(=O)(=O)c2ccc(NC(=O)COc3ccccc3Cl)cc2)CC1 | -2.0 | -8.8 | 5.1 | 8.3 | -52.7*
COc1ccc(-c2ccc(NS(=O)(=O)c3cc([N+](=O)[O-])c(C)c([N+](=O)[O-])c3)cc2)nn1 | -0.4 | 0.4 | 0.6 | -0.1 | -4.4
O=C(NCc1ccco1)c1ccccc1 | 1.2 | -6.5 | 6.1 | 0.4 | 0.3
Cc1ccc(Sc2c(C(=O)Nc3ccc(F)cc3F)c(C(F)(F)F)nn2C)cc1 | 0.4 | 0.7 | -4.1 | 9.7 | -23.3
CCN(C(=O)Cn1nc(C)n2c(cc3cc(C)ccc32)c1=O)c1ccccc1 | -0.6 | -5.5 | 1.3 | 0.5 | -42.7*
CCOC(=O)c1[nH]c(C)c(C(=O)OCC(=O)NCc2ccc(OC)cc2)c1C | -0.8 | 0.8 | -2.4 | 0.9 | -24.9
CCc1ccccc1NC(=O)[C@H](Cc1ccccc1)N1Cc2ccccc2C1=O | 0.0 | -1.2 | 3.6 | 3.1 | -5.3
Cc1cc(/C=C2\SC(=O)NC2=O)c(C)n1-c1ccc(N(C)C)cc1 | -0.1 | -9.9 | -1.2 | -3.2 | -51.9*
C/C(=N/NC(=O)C1CCCN1C(=O)c1ccc([N+](=O)[O-])cc1)c1ccc(Br)cc1 (stereo unspecified) | 0.8 | -4.3 | 34.7* | 1.6 | -8.1
O=C(c1cccs1)N1CCC(c2ccccc2)C1 (stereo unspecified) | -1.8 | -1.0 | 2.2 | 0.4 | -85.1*
COc1ccc(S(=O)(=O)Nc2ccc3cn[nH]c3c2)cc1C | -0.3 | -1.1 | 39.3* | 4.0 | 3.0
CCC(CC)C(=O)N1CCN(Cc2nc3ccccc3c(=O)[nH]2)CC1 | -0.8 | -2.3 | 31.7* | 2.3 | -2.3
CCC1(c2ccc(OC)cc2)NC(=O)N(CC(=O)c2ccc3c(c2)OCCO3)C1=O (stereo unspecified) | 2.5 | -1.8 | 7.3 | 32.5* | 35.1
COc1ccc(CC(=O)OCC(=O)NC(=O)NC2CCCC2)cc1 | -0.7 | -1.6 | -0.6 | 2.4 | 2.7
CCc1cccc(NC(=O)Cn2c(-c3ccccc3)cc(C(C)=O)c2C)c1 | -0.5 | -7.2 | -2.5 | 2.1 | -33.1*
